An excerpt weighted towards active compounds, which were near 20% of everything screened.
Shiga toxin inh = inhibitors of Shiga toxin in Vero cells; Vero cells, Shiga toxin protein synthesis inhibition reporter; inhibition, % at 38.7 µM; 290,000 tested, 9.2% active; in the data active = inhibition mostly above about 28%, no sharp cut-off; inactive = mostly below about 43%; also: 0% is about no effect
Pf growth 48h = P. falciparum growth inhibition at 48 hours (one generation). AID 504832. P. falciparum luciferase growth in erythrocytes, 48 h. Potency, µM (top dose mostly 28.7 µM), inactives show top-dose activity change, negative = inhibition, hits mostly inhibitors. 310,000 tested, 5.9% active; also: potency is read from the fitted curve at half-maximal effect; % is scaled to controls: 0 for no effect and ±100 for the full control effect
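Read-out is firefly luciferase luminescence from an integrated reporter in P. falciparum, so falling signal marks reduced parasite growth. Infected erythrocytes were at 2% hematocrit and 0.1% parasitemia (final) in Albumax-supplemented RPMI 1640.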
Pf growth 96h = P. falciparum growth inhibition at 96 hour, primary screen for plastid delayed-death inhibitors; AID 504834; Potency, µM (top dose mostly 28.7 µM), without a hit: top-dose activity change, negative = inhibition, actives largely listed as inhibitors; P. falciparum luciferase reporter growth, 96 h; 320,000 tested, 6.9% active; also: potency is read from the fitted curve at half-maximal effect; % is scaled to controls: 0 for no effect and ±100 for the full control effect
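Two-generation exposure (96 h) targets delayed-death phenotype. Reporter parasites carrying integrated firefly luciferase, in red cells at 2% hematocrit and 0.05% parasitemia final, kept at 37 C, 5% CO2; luminescence loss indicates inhibition.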
HCMV inh = inhibitors of human cytomegalovirus. HFF cells, HCMV-luciferase reporter, 72 h; hits give low values. activity change, negative = inhibition, % at 57.5 µM. 410,000 tested, 4.5% active; in the data active = activity change below about -60%; inconclusive = no clear call, values can overlap the other calls; inactive = above about -39%; also: % is scaled to controls: 0 for no effect and ±100 for the full control effect
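Luciferase read-out from HCMV-luciferase-infected HFFs (MOI 1 PFU/cell) 72 h post infection at 37C; compounds added after 16 h cell attachment; activity normalized between buffer-only basal and Salinomycin (10uM) inhibitor controls.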
Cycloheximide cs = counter-screen hit for Shiga toxin inhibitors, cycloheximide | cell reporter, cycloheximide protein synthesis inhibition counterscreen | max response, % | 300,000 tested, 12% active; in the data active = max response mostly above about 13%, no sharp cut-off; inactive = mostly below about 14%; also: read at 38.3 µM for the half of the compounds with a filed dose; 0% is about no effect
Active calls of the source: *; i = inactive; ? = inconclusive; nt = no result given; ! = not active in a repeat; [ ] = dose if it differs, or a comment. Unless noted, calls follow the shape of the dose curve; as a rule, active = well fitted inhibition curve with a large enough effect; inconclusive = small, poorly fitted or top-dose-only effect, or another doubt; inactive = no such curve, though single readings can be large or run the other way.

SMILES	Shiga toxin inh	Pf growth 48h	Pf growth 96h	HCMV inh	Cycloheximide cs
O=C(Cn1c(=O)sc2ccccc21)NCc1ccccn1	54*	27%	?	74	18*
CC(C)[C@H](NC(=O)OC(C)(C)C)C(=O)N/N=C/c1ccc2nccnc2c1	15	2%	41%	28	14
O=C(O[C@H]1CC[C@@]23CCCN2C(=O)CCC[C@H]3C1)c1ccc(Br)cc1	nt	nt	nt	-23	nt
CCOc1ccc(-n2c(N)c(-c3nc4ccccc4n3C)c3nc4ccccc4nc32)cc1	-4	3%	2.9µM*	5	-4
FC(F)(F)c1cc(Oc2ccccc2Cl)nc(-c2ccccn2)n1	-4	37%	42%	?	1
O=C(CSc1nnc(-c2ccc(OC(F)F)cc2)o1)NC(=O)NCc1ccco1	22	0%	31%	20	-4
COC(=O)C1=C(c2ccc(F)cc2F)C[C@@H]2CC[C@H]1N2C(=O)N1CCC(O)(c2ccc(Cl)cc2)CC1	nt	9.3µM*	?	?	nt
Cc1cc(C)c2cc3c(N)c(C(=O)N4CCOCC4)sc3nc2c1	-3	?	?	53	-1
O=C1c2ccccc2C(=O)N1CCCc1nc2ccccc2c(=O)n1CCCn1ccnc1	-15	-27%	1.9µM*	-29	-7
CCOc1ccc(CCNC(=O)c2cnc3sc(N4CCC(C)CC4)nn3c2=O)cc1	nt	nt	nt	14	nt
O=C(c1ccncc1)N1CC(=O)N2[C@H](CO)[C@H](c3ccc(Br)cc3)[C@@H]2C1	nt	nt	nt	-13	nt
Cc1ccc(C(=O)Nc2cccc(C(F)(F)F)c2)cc1Nc1cncnc1	8	1%	12µM*	?	1
CCCCn1c(NC(=O)c2ccccc2Cl)c(C#N)c2nc3ccccc3nc21	-11	?	0%	-60*	-2
Cc1nc(Nc2ccccc2C(F)(F)F)sc1C(=O)N(C)C	45*	36%	59%	-1	26*
CC(=O)O[C@]1(C(C)=O)CC[C@H]2[C@@H]3C=C(Cl)C4=CC(=O)[C@@H]5C[C@@H]5[C@]4(C)[C@H]3CC[C@@]21C	nt	11µM*	8.5µM*	-90*!	nt
O=C(CNC(=O)c1ccc2c(c1)OCO2)NCc1cccs1	nt	nt	nt	-7	nt
COc1ccc(N2CC(NC(=O)C(=O)c3c(C)[nH]c4ccccc34)CC2=O)cc1 (centres undefined)	nt	nt	nt	26	nt
COc1cc(NC(=O)CSCC(=O)Nc2cccc(C(F)(F)F)c2)c(Cl)cc1Cl	9	?	12µM*	16	-1
CCc1ccc2occ(CC(=O)Nc3c(C(=O)Nc4ccc(OC)cc4)oc4ccccc34)c2c1	nt	nt	nt	29	nt
O=C(Nc1ccc(N2CCCCC2)c(Cl)c1)c1ccc2c(c1)OCCO2	57	12%	nt	-77*	45*
C=CCN(CC=C)C(=O)c1ccc(OC2CCN(Cc3ccccn3)CC2)cc1	-14	-5%	?	3	-2
Cc1ccccc1Nc1nc(N)nc(CSc2nc3ccccc3s2)n1	9	-26%	?	-5	10
CC(C)CN(CCCNC(=O)CN1C(=O)COc2ccc(S(=O)(=O)N3CCCC3)cc21)CC(C)C	-7	12µM*	?	-20	5
Cc1ccc(C(C(=O)NC2CCCC2)N2CCCCC2)cc1 (centres undefined)	-12	?	1.9µM*	1	-3
CCc1c(C)sc2c1CCN(Cc1ccccc1C#N)C2c1ccccc1 (centres undefined)	nt	nt	nt	-8	nt
SMILES	Shiga toxin inh	Pf growth 48h	Pf growth 96h	HCMV inh	Cycloheximide cs
Cc1cc(NCc2ccco2)n2ncnc2n1	-13	1%	?	-11	-2
CCCSc1nnc(NC(=O)Nc2ccc(F)cc2)s1	29	?	0%	-104*	32*
Cn1cnnc1Sc1cc(N2CCNCC2)ccc1[N+](=O)[O-]	40	-17%	?	-5	10
COc1ccc(CCNc2oc(Cc3cccc4ccccc34)nc2C#N)cc1OC	1	6.6µM*	?	-17	8
COc1ccc(-c2ccc3c(c2)CN(c2cccc(Cl)c2)Cc2cnnn2-3)cc1	nt	nt	nt	-102*	nt
Oc1oc(-c2ccc(Br)cc2)nc1/C=N/c1ccccn1	120*	90%	52%	51	54*
COc1ccc(C(CNC(=O)c2ccc(NS(=O)(=O)c3ccc(F)c(C)c3)cc2)N2CCCC2)cc1 (centres undefined)	nt	nt	nt	-15	nt
CC1CCN(C(=O)Cn2cc(SCc3cccc(F)c3)c3ccccc32)CC1	nt	nt	nt	-10	nt
CCN(Cc1ccc2c(c1)OCO2)C(=O)CSc1nc(C)nc2sc(C)c(C)c12	nt	?	-23%	-20	nt
COc1ccc(-c2nnc(SCC(=O)NC3CC3)o2)cc1	nt	61%	5%	25	nt
CCCC(=O)NC(=S)Nc1cccc2c(O)cccc12	11	-27%[5.75 µM]	14%	-99*	1
CC(/C=N/NC(=O)Cc1cccn1C)=C\c1ccccc1	74*	54%	-10%	6	20*
CCC1=Nc2cc(C(=O)NCc3ccccc3Cl)ccc2Sc2ccc(C)cc21	nt	nt	nt	-14	nt
Cc1ccc(-n2nnnc2SCC(=O)N2CCN(C(=O)c3ccco3)CC2)c(C)c1	-1	-19%	6.6µM*	-7	-4
Nc1cnn(C2OC(CO)C(O)C2O)c(=O)n1 (centres undefined)	-7	-17%	-7%	-64*	-1
COC(=O)c1cnn2c(C(F)(F)F)cc(-c3ccccc3)nc12	9	?	?	2	-2
CC(c1ccco1)N(C(=O)COc1ccc(Cl)cc1Cl)c1ccccn1 (centres undefined)	126*	-21%	nt	8	53*
Nc1nc(F)nc2c1ncn2[C@@H]1O[C@H](CO)[C@@H](O)[C@H]1O	nt	-13%	?	-96*	nt
Cc1cc(CNC(=O)C2CCC(=O)N(Cc3ccccc3F)C2)nn1C (centres undefined)	21	3%	?	-32	-2
C=CCn1c(CNC(=O)c2ccco2)nnc1SCC(=O)c1ccccc1	24	39%[5.75 µM]	i	-11	12*
COC(=O)c1ccc(CNC(=O)c2cc3ccccc3oc2=O)cc1	3	0%	9%	-3	1
CC(C)(C)c1cc(O)ccc1O	nt	6µM*	11µM*	-27	nt

Source: PubChem
